Data published in PubChem BioAssay (Tox21).
Inconclusive results are not listed. Active and inactive are the calls of the source. Unless noted, calls come from the whole dose curve.

Legend:
[1] = target: Thyrotropin receptor (Homo sapiens) (UniProt P16473); test: qHTS assay to identify small molecule agonists of the thyroid stimulating hormone receptor (TSHR) signaling pathway (AID 1224843); note: nearly all actives have a fitted effect of over 45% in size
Summary of the method: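 Using 15 concentrations per compound in triplicate, cAMP production was monitored in TSHR-HEK293 cells after 30 min compound incubation at RT; HTRF reagents followed, with fluorescence intensity recorded after 1 h.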

[2] = qHTS assay to identify small molecule agonists of the hypoxia (HIF-1) signaling pathway - cell viability counter screen (AID 1224844); note: nearly all actives have a fitted effect of over 50% in size
Summary of the method: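 HRE-bla ME-180; 0.5% dFBS; cpd 17 h, 37C, 5% CO2; CellTiter-Glo lum., 30 min RT, post-FRET read, same wells.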

[3] = qHTS assay to identify small molecule agonists of H2AX (AID 1224845; active = well fitted activation curve with a large enough effect in the signal ratio in the repeat runs, not every such curve was filed as active; the % refers to the signal ratio)
Summary of the method: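 Wild-type CHO-K1 cells plated overnight, then exposed 3 hr at 37C to compounds at 15 concentrations (0.76% DMSO). Lysed, then HTRF anti-pH2AX(S139)-cryptate/anti-H2AX-d2 detection after 24 hr at room temperature; emissions 665 and 620 nm.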

[4] = qHTS assay to identify small molecule agonists of the hypoxia (HIF-1) signaling pathway (AID 1224846; active = well fitted activation curve with a large enough effect in the signal ratio in the repeat runs, not every such curve was filed as active; the % refers to the signal ratio)
Summary of the method: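 Reporter induction in HRE-bla ME-180 cells is taken as agonism: cells sit 5 hrs after plating, receive compounds or DMSO only, incubate 17 hrs at 37C under 5% CO2, and are loaded with CCF4-AM for beta-lactamase FRET measurement.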

[5] = qHTS assay to identify small molecule agonists of H2AX - cell viability counter screen (AID 1224847); note: top concentration of the series differs between compounds; nearly all actives have a fitted effect of over 30% in size
Summary of the method: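 For this counter screen, overnight-attached CHO-K1 cells received test compounds (15 concentrations, 0.76% DMSO final); 3 hr later at 37C, CellTiter-Glo reagent was added and luminescence recorded after 30 min at room temperature.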

[6] = qHTS assay to identify small molecule antagonists of the estrogen related receptor (ERR) signaling pathway from Tox21 library (AID 1224848; active = well fitted curve in the direction sought with a large enough effect in the repeat runs; an effect the other way counts as inactive or inconclusive; note: nearly all actives have a fitted effect of over 50% in size)
Summary of the method: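 Tox21 10K compounds in DMSO tested for ERR pathway antagonism in NTP's ERR cell line; 18 h, 37 C exposure; ONE-Glo luminescence.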

[7] = qHTS assay to identify small molecule agonists of the estrogen related receptor (ERR) signaling pathway from Tox21 library (AID 1224849); details: ERR reporter cell line, ONE-Glo luciferase, 18 h; at 92.4 µM (top of the series) unless noted; note: nearly all actives have a fitted effect of over 15% in size
Summary of the method: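 Tox21 compounds tested for ERR agonism in an NTP reporter cell line: 18 h treatment at 37 C, then ONE-Glo luminescence.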

[8] = qHTS RealTime-Glo MT Cell Viability Assay in HEK293 cells - 32 hour (AID 1224868; active = well fitted curve in the direction sought with a large enough effect in the repeat runs; an effect the other way counts as inactive or inconclusive; note: top concentration of the series differs between compounds; nearly all actives have a fitted effect of over 50% in size)
Summary of the method: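 Luminescence generated by NanoLuc from substrate produced by living HEK293 cells served as the viability signal. Each value reflects the reading at its stated time point during continuous 40 h compound exposure at 37 C.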

[9] = A CellTox Green Cytotoxicity Assay to monitor cytotoxicity in HEK293 cells - 0 hour (AID 1224869; active = well fitted curve in the direction sought with a large enough effect in the repeat runs; an effect the other way counts as inactive or inconclusive; note: nearly all actives have a fitted effect of over 50% in size)
Summary of the method: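 Tox21 screen in HEK293: membrane-impermeant cyanine dye fluoresces on binding dead-cell DNA; compound pinned 5 h post-seeding, plates held at 37 C, signal read repeatedly through 40 h.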

[10] = qHTS RealTime-Glo MT Cell Viability Assay in HepG2 cells - 24 hour (AID 1224867; active = well fitted curve in the direction sought with a large enough effect in the repeat runs; an effect the other way counts as inactive or inconclusive; note: nearly all actives have a fitted effect of over 50% in size)
Summary of the method: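 Tox21 10K library screened in qHTS format on HepG2 cells carrying RealTime-Glo reagents. Compounds were added after a 5 h preincubation, and the luminescent signal from continuous culture was measured repeatedly during 40 h treatment.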
% is set by controls: 0 for no effect and ±100 for the full control effect.

Thyrotropin receptor (Homo sapiens), sequence (P16473 whole entry, looked up): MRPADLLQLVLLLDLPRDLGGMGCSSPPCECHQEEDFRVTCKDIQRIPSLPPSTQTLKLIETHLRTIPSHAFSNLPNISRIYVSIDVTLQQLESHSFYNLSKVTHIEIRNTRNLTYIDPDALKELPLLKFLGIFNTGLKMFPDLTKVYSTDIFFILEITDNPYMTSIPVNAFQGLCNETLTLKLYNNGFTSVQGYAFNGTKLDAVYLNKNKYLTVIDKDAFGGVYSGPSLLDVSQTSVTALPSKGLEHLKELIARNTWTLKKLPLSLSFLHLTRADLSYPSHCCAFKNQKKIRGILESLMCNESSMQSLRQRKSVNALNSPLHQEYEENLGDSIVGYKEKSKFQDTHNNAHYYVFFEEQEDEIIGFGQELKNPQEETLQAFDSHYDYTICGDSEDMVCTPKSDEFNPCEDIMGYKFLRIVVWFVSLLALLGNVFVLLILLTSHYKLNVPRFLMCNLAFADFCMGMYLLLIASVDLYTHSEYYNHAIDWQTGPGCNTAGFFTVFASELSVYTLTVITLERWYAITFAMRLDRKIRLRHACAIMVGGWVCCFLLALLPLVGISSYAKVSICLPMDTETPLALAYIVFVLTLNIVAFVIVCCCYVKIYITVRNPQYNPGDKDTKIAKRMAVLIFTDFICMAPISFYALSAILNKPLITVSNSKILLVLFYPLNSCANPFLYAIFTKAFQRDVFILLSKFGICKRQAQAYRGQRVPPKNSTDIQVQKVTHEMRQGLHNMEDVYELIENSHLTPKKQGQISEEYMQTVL

C1OCOCO1
inactive: Potency [1] | Potency [2] | outcome [3] | outcome [4] | Potency [5] | Potency [6] | activity change, positive = activation [7] 6.76% | Potency [8] | Potency [9]

CO/N=C(/C(=O)N[C@@H]1C(=O)N2C(C(=O)OCOC(=O)C(C)(C)C)=C(C)CS[C@H]12)c1csc(N)n1
inactive: Potency [1] | Potency [2] | outcome [3] | outcome [4] | Potency [5] | activity change, positive = activation [7] 4.91% [at 42.5 µM] | Potency [10] | Potency [8] | Potency [9]

Cn1cc(S(C)=O)c(=O)c2ccc(F)cc21 (centres undefined)
inactive: Potency [1] | Potency [2] | outcome [3] | outcome [4] | Potency [5] | activity change, positive = activation [7] 0.0404% [at 42.5 µM] | Potency [10] | Potency [8] | Potency [9]

CCCCCCCCCCCCCCCCC
inactive: Potency [1] | Potency [2] | outcome [3] | outcome [4] | Potency [5] | activity change, positive = activation [7] -0.135% | Potency [10] | Potency [8] | Potency [9]

C=C(C)CS(=O)(=O)O
inactive: Potency [1] | Potency [2] | outcome [3] | outcome [4] | Potency [5] | activity change, positive = activation [7] 0.527% | Potency [10] | Potency [8] | Potency [9]

CC(C)c1cc2c(cc1S(=O)(=O)O)[C@@]1(C)CCC[C@@](C)(C(=O)O)[C@@H]1CC2
inactive: Potency [1] | Potency [2] | outcome [3] | outcome [4] | Potency [5] | activity change, positive = activation [7] 5.5% [at 42.5 µM] | Potency [10] | Potency [8] | Potency [9]

CCCCCSCCCCC
inactive: Potency [1] | Potency [2] | outcome [3] | outcome [4] | Potency [5] | activity change, positive = activation [7] 6.38% | Potency [10] | Potency [8] | Potency [9]

N[C@H]1CN(c2c(F)cc3c(=O)c(C(=O)O)cn(C4C[C@H]4F)c3c2Cl)CC12CC2 (some centres undefined)
inactive: Potency [1] | Potency [2] | outcome [3] | outcome [4] | Potency [5] | activity change, positive = activation [7] 5.03% [at 42.5 µM] | Potency [10] | Potency [8] | Potency [9]

CCc1ccc(O)c(OC)c1
inactive: Potency [1] | Potency [2] | outcome [3] | outcome [4] | Potency [5] | Potency [6] | activity change, positive = activation [7] 4.86% | Potency [8] | Potency [9]

N#Cc1ccc(C2CCCc3cncn32)cc1 (centres undefined)
inactive: Potency [1] | Potency [2] | outcome [3] | outcome [4] | Potency [5] | activity change, positive = activation [7] -20.4% [at 42.5 µM] | Potency [10] | Potency [8] | Potency [9]

N=C(N)c1ccc(OCCCOc2ccc(C(=N)N)cc2)cc1
inactive: Potency [1] | Potency [2] | outcome [3] | outcome [4] | Potency [5] | Potency [6] | Potency [8] | Potency [9]

CCOC(=O)C(=O)OCC
inactive: Potency [1] | Potency [2] | outcome [3] | outcome [4] | Potency [5] | activity change, positive = activation [7] 4.42% | Potency [8]

OCCCC1CCCCC1
inactive: Potency [1] | Potency [2] | outcome [3] | outcome [4] | Potency [5] | activity change, positive = activation [7] -0.619% | Potency [10] | Potency [8]

CC(C)(C)c1nnc(NS(=O)(=O)c2ccccc2)s1
inactive: Potency [1] | Potency [2] | outcome [3] | outcome [4] | Potency [5] | activity change, positive = activation [7] -14.8% [at 42.5 µM] | Potency [10] | Potency [8] | Potency [9]

OC1CCCCC1c1ccccc1 (centres undefined)
inactive: Potency [1] | Potency [2] | outcome [3] | outcome [4] | Potency [5] | activity change, positive = activation [7] 0.961% | Potency [10] | Potency [8]

FC1(F)C(F)(F)C(F)(F)C2(F)C(F)(F)C(F)(F)C(F)(F)C(F)(F)C2(F)C1(F)F (centres undefined)
inactive: Potency [1] | Potency [2] | outcome [3] | outcome [4] | Potency [5] | activity change, positive = activation [7] 2.28% [at 42.5 µM] | Potency [10] | Potency [8] | Potency [9]

CC1=CC(C)C(C=O)CC1 (centres undefined)
inactive: Potency [1] | Potency [2] | outcome [3] | outcome [4] | Potency [5] | Potency [6] | activity change, positive = activation [7] 0.053% | Potency [8] | Potency [9]

Cc1ccc(Cl)cc1Cl
inactive: Potency [1] | Potency [2] | outcome [3] | outcome [4] | Potency [5] | activity change, positive = activation [7] -0.115% | Potency [10] | Potency [9]

CCCCCCCCCCCCCC=O
inactive: activation [1] 4.61% [at 8.39 µM] | activity change, negative = cytotoxicity [2] 0.368% [at 6.97 µM] | activation (H2AX phosphorylation) [3] -4.49% [at 14 µM] | activation [4] -0.206% [at 7.01 µM] | activity change, negative = cytotoxicity [5] 0.845% [at 14 µM] | activity change, positive = activation [7] -0.514% [at 8.39 µM] | activity change, negative = cytotoxicity [10] -6.68% [at 6.97 µM] | activity change, negative = cytotoxic [8] 5.71% [at 6.97 µM] | cytotoxicity [9] -4.46% [at 6.97 µM]

CCOC(C)(C)C
inactive: Potency [1] | Potency [2] | outcome [3] | outcome [4] | Potency [5] | activity change, positive = activation [7] 3.27% | Potency [10] | Potency [8] | Potency [9]
